Reference: PubChem BioAssay (EPA / NIEHS)
Activity calls are given as the source filed them. The calls were made as follows: active = hit-call score of the fitted dose curve at least 0.9, where 1 is the maximum; inactive = score below 0.9.

Legend:
[1] = ATG_PBREM_CIS: Attagene CIS-FACTORIAL HepG2 Assay for human Phenobarbital-responsive Enhancer Module (PBREM) (AID 2282955); settings: HepG2 PBREM cis-reporter, Attagene multiplexed transcription; actives raise or lower the signal
In short: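 Fluorescence of labelled reporter cDNA fragments, resolved by capillary electrophoresis, gives mRNA induction in transfected HepG2 cells treated for 24 h; DMSO serves as negative control and baseline.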

[2] = target: Paired box protein Pax-6 (Homo sapiens) (UniProt P26367); assay: ATG_Pax6_CIS: Attagene CIS-FACTORIAL HepG2 Assay for human Paired Box 6 (PAX6) (AID 2282956); settings: HepG2 CIS-FACTORIAL PAX6 reporter transcription, RNA readout; actives raise or lower the signal
In short: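 After twenty-four hours of chemical exposure, transfected HepG2 cells are harvested for RNA. Cis-promoter reporter transcripts are amplified, fluorescently labelled and sized by capillary electrophoresis, with gain and loss of signal scored against DMSO.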

[3] = ATG_PXRE_CIS: Attagene CIS-FACTORIAL HepG2 Assay for human Pregnane X Receptor Element (PXRE) (AID 2282957); settings: HepG2 Attagene CIS-FACTORIAL PXRE reporter, mRNA; actives raise or lower the signal
In short: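 Cells: HepG2, transiently transfected reporter units under cis promoter control. Exposure: 24 h. Detection: reporter mRNA via RT-PCR/CE fluorescence; bidirectional fitting, DMSO-referenced.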

[4] = ATG_PPRE_CIS: Attagene CIS-FACTORIAL HepG2 Assay for human Peroxisome Proliferator-activated Response Element (PPRE) (AID 2282958); settings: HepG2 PPRE cis-element reporter, Attagene transcription factor profiling; actives raise or lower the signal
In short: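 Cells are first transfected transiently with the multiplexed reporter library, then dosed for 24 h. Total RNA is reverse-transcribed, amplified, fluorescently end-labeled and HpaI-cut before capillary electrophoresis; activity is fitted bidirectionally against DMSO controls.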

[5] = ATG_RORE_CIS: Attagene CIS-FACTORIAL HepG2 Assay for human RAR-related Orphan Receptor Element (RORE) (AID 2282959); settings: HepG2 Attagene cis-factorial RORE reporter, mRNA; actives raise or lower the signal
In short: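 Cells were HepG2 carrying transfected cis-regulated reporter constructs, dosed for 24 hours. Total RNA was reverse-transcribed and reporter cDNA amplified, fluorescently labeled and sized by capillary electrophoresis. Activity was fitted bidirectionally relative to DMSO.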

[6] = ATG_Sox_CIS: Attagene CIS-FACTORIAL HepG2 Assay for human SRY-box transcription factor (SOX) (AID 2282960); settings: HepG2 Attagene cis-factorial SOX reporter, mRNA; actives raise or lower the signal
In short: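 Transient MRTU transfection of HepG2; 24 h compound incubation; TriZol RNA, oligo(dT) RT, PCR, 6-FAM primer extension, HpaI cut, CE. Bidirectional fit, DMSO = baseline.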

[7] = target: Transcription factor Sp1 (Homo sapiens) (UniProt P08047); assay: ATG_Sp1_CIS: Attagene CIS-FACTORIAL HepG2 Assay for human Specificity Protein 1 (Sp1) (AID 2282961); settings: HepG2 Sp1 cis-reporter transcription, actives raise or lower the signal
In short: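 Endogenous Sp1 activity was gauged in human liver HepG2 cells bearing transfected reporter units under a cis-regulating promoter. After 24 h dosing, reporter mRNA was quantified by RT-PCR with capillary electrophoresis, and activity fitted bidirectionally versus DMSO.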

[8] = ATG_SREBP_CIS: Attagene CIS-FACTORIAL HepG2 Assay for human Sterol Regulatory Element Binding (SREBP) (AID 2282962); settings: HepG2 Attagene cis-factorial SREBP reporter, mRNA; actives raise or lower the signal
In short: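 Twenty-four hours after chemical dosing of transfected HepG2 cultures, reporter RNA was converted to cDNA, amplified, end-labelled with 6-FAM and resolved by capillary electrophoresis. Responses were fitted relative to DMSO.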

[9] = target: Signal transducer and activator of transcription 3 (Homo sapiens) (UniProt P40763); assay: ATG_STAT3_CIS: Attagene CIS-FACTORIAL HepG2 Assay for human Signal Transducer and Activator of Transcription 3 (STAT3) (AID 2282963); settings: HepG2, Attagene cis-factorial STAT3 reporter transcription; actives raise or lower the signal
In short: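 HepG2 cells transiently transfected with multiple cis-element-driven reporter units report endogenous transcription factor activity. After 24 h compound exposure, reporter mRNA is measured by RT-PCR, 6-FAM labelling, HpaI digestion and capillary electrophoresis. Fitted bidirectionally versus DMSO.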

[10] = ATG_TA_CIS: Attagene CIS-FACTORIAL HepG2 Assay for human TA Basal Promoter (AID 2282964); settings: HepG2 Attagene CIS-factorial TA basal promoter reporter; actives raise or lower the signal
In short: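 Fluorescence from labelled RT-PCR reporter fragments, separated by capillary electrophoresis, gives the signal. Cells: HepG2 transiently carrying multiple reporter units, 24 h chemical dosing. Gain or loss relative to DMSO.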

Measured: AC50

Chain of Signal transducer and activator of transcription 3 (Homo sapiens) (P40763 whole entry, looked up): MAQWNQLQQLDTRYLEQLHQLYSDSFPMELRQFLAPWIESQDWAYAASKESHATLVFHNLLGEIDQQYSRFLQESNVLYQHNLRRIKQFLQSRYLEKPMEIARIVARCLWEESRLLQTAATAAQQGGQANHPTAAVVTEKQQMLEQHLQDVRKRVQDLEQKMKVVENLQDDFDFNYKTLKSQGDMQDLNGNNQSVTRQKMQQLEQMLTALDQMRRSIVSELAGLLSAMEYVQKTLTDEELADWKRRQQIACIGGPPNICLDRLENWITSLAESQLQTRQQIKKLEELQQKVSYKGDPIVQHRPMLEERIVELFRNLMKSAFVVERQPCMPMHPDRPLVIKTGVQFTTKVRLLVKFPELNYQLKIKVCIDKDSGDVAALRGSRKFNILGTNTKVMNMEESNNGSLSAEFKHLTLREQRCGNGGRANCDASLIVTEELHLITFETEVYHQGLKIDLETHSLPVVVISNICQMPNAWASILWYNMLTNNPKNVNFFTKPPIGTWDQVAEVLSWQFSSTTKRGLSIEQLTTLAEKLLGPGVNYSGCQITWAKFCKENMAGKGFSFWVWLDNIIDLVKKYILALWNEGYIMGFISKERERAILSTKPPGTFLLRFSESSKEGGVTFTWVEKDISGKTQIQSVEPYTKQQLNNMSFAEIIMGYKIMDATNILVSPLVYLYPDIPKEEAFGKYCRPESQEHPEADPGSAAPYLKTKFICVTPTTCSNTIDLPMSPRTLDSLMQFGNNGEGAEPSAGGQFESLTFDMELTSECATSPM
Chain of Paired box protein Pax-6 (Homo sapiens) (P26367 whole entry, looked up): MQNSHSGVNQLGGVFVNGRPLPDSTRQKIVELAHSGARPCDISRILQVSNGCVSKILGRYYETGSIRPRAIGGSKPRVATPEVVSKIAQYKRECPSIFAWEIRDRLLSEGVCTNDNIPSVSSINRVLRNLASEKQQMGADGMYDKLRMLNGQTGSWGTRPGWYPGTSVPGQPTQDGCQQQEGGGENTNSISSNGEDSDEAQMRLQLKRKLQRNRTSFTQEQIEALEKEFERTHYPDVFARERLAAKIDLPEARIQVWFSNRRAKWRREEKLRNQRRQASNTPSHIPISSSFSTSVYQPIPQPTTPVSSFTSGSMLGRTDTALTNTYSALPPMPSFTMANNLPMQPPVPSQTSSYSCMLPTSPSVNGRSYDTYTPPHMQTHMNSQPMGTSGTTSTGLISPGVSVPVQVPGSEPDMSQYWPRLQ
Chain of Transcription factor Sp1 (Homo sapiens) (P08047 whole entry, looked up): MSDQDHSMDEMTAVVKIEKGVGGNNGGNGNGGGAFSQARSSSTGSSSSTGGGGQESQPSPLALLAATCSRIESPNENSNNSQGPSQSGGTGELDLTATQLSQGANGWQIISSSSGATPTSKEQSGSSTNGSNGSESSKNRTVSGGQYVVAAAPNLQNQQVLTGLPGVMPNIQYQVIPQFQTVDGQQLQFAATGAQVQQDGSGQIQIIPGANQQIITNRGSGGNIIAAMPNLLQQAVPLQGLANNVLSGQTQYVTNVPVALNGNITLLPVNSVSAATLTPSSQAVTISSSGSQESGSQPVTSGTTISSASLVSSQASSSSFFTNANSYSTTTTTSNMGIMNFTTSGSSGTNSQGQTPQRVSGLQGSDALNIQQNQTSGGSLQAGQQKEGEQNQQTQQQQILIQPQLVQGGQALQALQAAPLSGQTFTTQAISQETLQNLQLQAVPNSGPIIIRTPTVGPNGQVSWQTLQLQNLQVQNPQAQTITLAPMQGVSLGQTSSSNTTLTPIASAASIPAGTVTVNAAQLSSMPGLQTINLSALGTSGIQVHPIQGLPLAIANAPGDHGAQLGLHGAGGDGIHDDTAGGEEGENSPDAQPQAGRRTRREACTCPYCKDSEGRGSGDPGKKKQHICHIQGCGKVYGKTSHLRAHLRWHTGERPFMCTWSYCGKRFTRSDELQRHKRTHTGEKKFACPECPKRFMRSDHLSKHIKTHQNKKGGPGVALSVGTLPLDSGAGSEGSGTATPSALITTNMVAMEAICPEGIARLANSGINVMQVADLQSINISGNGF

CCCCC(O)(Cn1cncn1)c1ccc(Cl)cc1Cl (stereo not given)
active: [2] 31 µM | [3] 13 µM | [5] 24.7 µM | [9] 50 µM | [10] 65 µM
inactive: [1] | [4] | [6] | [7] | [8]

CC(C)N1C(=O)c2ccccc2NS1(=O)=O
active: [3] 12.1 µM | [8] 50 µM
not listed: [1]
inactive: all other assays above

CCCN(CC)CC1COC2(CCC(C(C)(C)C)CC2)O1 (stereo not given)
active: [1] 16.1 µM | [2] 21.9 µM | [3] 13.5 µM | [5] 18.1 µM | [6] 35.5 µM | [8] 24.5 µM | [9] 86.3 µM
inactive: [7] | [10]

CCOP(=S)(OCC)Oc1nc(Cl)n(C(C)C)n1
active: [3] 0.655 µM | [8] 5.98 µM
not listed: [1] | [4]
inactive: all other assays above

Nc1c(Cl)c(Cl)nc(C(=O)O)c1Cl
active: [3] 69.5 µM
not listed: [1]
inactive: all other assays above

COP(=S)(OC)Oc1ccc([N+](=O)[O-])c(C)c1
active: [3] 13.5 µM | [4] 50 µM | [5] 50 µM | [8] 14 µM
inactive: all other assays above

O=C(O)c1c(Cl)ccc2cc(Cl)cnc12
inactive: all assays above

O=C1C2CC=CCC2C(=O)N1SC(Cl)(Cl)Cl (stereo not given)
not listed: [5]
inactive: all other assays above

Cc1ccc(N=CN(C)C=Nc2ccc(C)cc2C)c(C)c1
not listed: [4]
inactive: all other assays above

CS(=O)(=O)c1ccc(C(=O)C2C(=O)CCCC2=O)c([N+](=O)[O-])c1
inactive: all assays above

CNC(=O)Oc1cccc2ccccc12
active: [3] 37.9 µM
not listed: [4]
inactive: all other assays above

CC1(C)C(C=C(Cl)Cl)C1C(=O)OC(C#N)c1cccc(Oc2ccccc2)c1 (stereo not given)
active: [1] 13.1 µM | [3] 2.32 µM
not listed: [4]
inactive: all other assays above

OC(c1ccc(Cl)cc1)(c1ccc(Cl)cc1)C(Cl)(Cl)Cl
active: [3] 2.86 µM
not listed: [5]
inactive: all other assays above

N#CN=C1SCCN1Cc1ccc(Cl)nc1
active: [3] 50 µM
not listed: [1]
inactive: all other assays above

CCC(C)n1c(=O)[nH]c(C)c(Br)c1=O (stereo not given)
active: [3] 50 µM
not listed: [4]
inactive: all other assays above

COc1ccc(-c2ccccc2)cc1NNC(=O)OC(C)C
active: [1] 15.9 µM | [3] 3.69 µM | [8] 15.2 µM
not listed: [4]
inactive: all other assays above

COc1cc(Cl)c(OC)cc1Cl
active: [3] 50 µM
not listed: [1] | [4] | [5]
inactive: all other assays above

COC(=O)N(C(=O)N1CO[C@@]2(C(=O)OC)Cc3cc(Cl)ccc3C2=N1)c1ccc(OC(F)(F)F)cc1
active: [3] 1.24 µM | [5] 13.2 µM | [8] 5.39 µM
not listed: [1]
inactive: all other assays above

Cc1cnc(C2=NC(C)(C(C)C)C(=O)N2)c(C(=O)O)c1 (stereo not given)
active: [3] 24.8 µM
not listed: [1]
inactive: all other assays above

CCNP(=S)(OC)O/C(C)=C/C(=O)OC(C)C (stereo not given)
active: [1] 14.7 µM | [3] 2.6 µM | [8] 16.3 µM
not listed: [4]
inactive: all other assays above

Nc1c(Cl)c(F)nc(OCC(=O)O)c1Cl
active: [3] 50 µM
not listed: [4]
inactive: all other assays above

CC1(C)CCC(=Cc2ccc(Cl)cc2)C1(O)Cn1cncn1 (stereo not given)
active: [3] 3.16 µM | [4] 29.7 µM | [8] 15 µM
inactive: all other assays above

Cc1nc(N(C)C)nc(OC(=O)N(C)C)c1C
active: [3] 50 µM
not listed: [1]
inactive: all other assays above

N#Cc1c[nH]cc1-c1cccc2c1OC(F)(F)O2
active: [3] 11.6 µM | [4] 13.2 µM | [6] 3.85 µM
not listed: [1]
inactive: all other assays above

CC1(C)C(C(=O)OC(C#N)c2cccc(Oc3ccccc3)c2)C1(C)C (stereo not given)
active: [3] 1.74 µM | [4] 11 µM
inactive: all other assays above

CN/C(=N\[N+](=O)[O-])NCc1cnc(Cl)s1
not listed: [4]
inactive: all other assays above

CC(C)NC(=O)N1CC(=O)N(c2cc(Cl)cc(Cl)c2)C1=O
active: [1] 11.8 µM | [3] 5.44 µM | [4] 23.2 µM
inactive: all other assays above

C=C(C)CN(CC)c1c([N+](=O)[O-])cc(C(F)(F)F)cc1[N+](=O)[O-]
active: [1] 13.3 µM | [3] 9.5 µM
inactive: all other assays above

CCCCOCN(C(=O)CCl)c1c(CC)cccc1CC
active: [1] 0.888 µM | [3] 0.265 µM
not listed: [5]
inactive: all other assays above

CCOc1nc(C(Cl)(Cl)Cl)ns1
active: [3] 33.5 µM | [5] 70.3 µM
inactive: all other assays above

COCC(C)N(C(=O)CCl)c1c(C)csc1C (stereo not given)
active: [3] 1.06 µM | [8] 5.88 µM
not listed: [1]
inactive: all other assays above

Clc1cccc(C(Cl)(Cl)Cl)n1
active: [3] 48.7 µM
not listed: [1] | [4]
inactive: all other assays above

CC(C)Nc1nc(Cl)nc(NC(C)C)n1
active: [3] 15.3 µM
not listed: [5]
inactive: all other assays above

Cn1c(-c2ccccc2)cc(-c2ccccc2)[n+]1C
not listed: [4]
inactive: all other assays above

COP(=O)(OC)O/C(C)=C/C(=O)N(C)C
active: [3] 68.5 µM
not listed: [1]
inactive: all other assays above

CCCC(=NOCC)C1=C(O)CC(CC(C)SCC)CC1=O (stereo not given)
active: [3] 29.5 µM
inactive: all other assays above
